According to PubChem BioAssay (EPA / NIEHS):
Records with an inconclusive call do not appear. The source made the active and inactive calls. The calls were made as follows: active = hit-call score of the fitted dose curve at least 0.9, where 1 is the maximum; inconclusive = response in the unintended direction; inactive = score below 0.9.

Legend:
[1] = TOX21_p53_BLA_p2_viability: Viability Assessment in the Tox21 HCT-116 p53 Agonism Beta-lactamase Assay, Phase 2 (AID 2283591);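 also: compound exposure lasted 16 h at 37 °C; actives lower the ATP signal meaning cytotoxicity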
Summary of the method: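 Cytotoxicity readout: CellTiter-Glo ATP luminescence, 30 min at room temperature, after the beta-lactamase read. Cells were HCT116 exposed 16 h at 37C to compounds pin-transferred at 217-fold dilution from DMSO stocks.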

[2] = molecular target: Cellular tumor antigen p53 (Homo sapiens) (UniProt P04637); experiment: TOX21_p53_BLA_p2_ratio: Tox21 HCT-116 p53 Agonism Beta-lactamase Assay, Ratio, Phase 2 (AID 2283592)
Summary of the method: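 HCT116 p53-bla; 4000 cells/well; 5 h pre-incubation; cpd in DMSO, 217-fold dilution; 16 h 37C/5% CO2; CCF4-AM 2 h RT; Ex 405, Em 460/530 ratio; DMSO = baseline; positive fitting direction.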

[3] = TOX21_p53_BLA_p4_viability: Viability Assessment in the Tox21 HCT-116 p53 Agonism Beta-lactamase Assay, Phase 4 (AID 2283597);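 also: hits lower the luminescence signal meaning cytotoxicity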
Summary of the method: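 Cells plated, 5 h pre-incubation; DMSO compounds pinned (217-fold dilution); 16 h, 37C/5% CO2; CCF4-AM 2 h RT; CellTiter-Glo 30 min RT; luminescence read.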

[4] = molecular target: Cellular tumor antigen p53 (Homo sapiens) (UniProt P04637); experiment: TOX21_p53_BLA_p5_ratio: Tox21 HCT-116 p53 Agonism Beta-lactamase Assay, Ratio, Phase 5 (AID 2283599)
Summary of the method: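 Beta-lactamase reporter ratio (blue 460 nm over green 530 nm, 405 nm excitation) after 2 h CCF4-AM loading, in HCT-116 cells exposed 16 h at 37 C to compounds pinned at 217-fold dilution. Increases relative to DMSO baseline scored.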

[5] = TOX21_p53_BLA_p5_viability: Viability Assessment in the Tox21 HCT-116 p53 Agonism Beta-lactamase Assay, Phase 5 (AID 2283600)
Summary of the method: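 4000 cells/well; 5 h pre-incubation; DMSO compounds pin-transferred, 217-fold dilution; 16 h, 37C/5% CO2; CCF4-AM 2 h RT; CellTiter-Glo 30 min RT; luminescence.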

[6] = molecular target: Cellular tumor antigen p53 (Homo sapiens) (UniProt P04637); experiment: TOX21_p53_BLA_p3_ratio: Tox21 HCT-116 p53 Agonism Beta-lactamase Assay, Ratio, Phase 3 (AID 2283596)
Summary of the method: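 HCT116 p53-bla cells (4000/well) given compound in DMSO (217-fold dilution) after 5 h, incubated 16 h at 37C. CCF4-AM substrate 2 h at room temperature; 460/530 nm emission ratio, gain fitted against DMSO.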

[7] = molecular target: Cellular tumor antigen p53 (Homo sapiens) (UniProt P04637); experiment: TOX21_p53_BLA_p4_ratio: Tox21 HCT-116 p53 Agonism Beta-lactamase Assay, Ratio, Phase 4 (AID 2283601)
Summary of the method: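 Signal is the blue/green (460nm/530nm) ratio of cleaved versus uncleaved CCF4-AM substrate, read after 2 h substrate loading. Cells were HCT116 carrying the p53-responsive beta-lactamase reporter, dosed 16 h at 37C, 5% CO2; CellTiter-Glo measured in parallel.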

[8] = TOX21_p53_BLA_p3_viability: Viability Assessment in the Tox21 HCT-116 p53 Agonism Beta-lactamase Assay, Phase 3 (AID 2283593);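 also: cells exposed to compound for 16 h before reading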
Summary of the method: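 Cellular ATP was quantified by CellTiter-Glo luminescence, read after 30 min at room temperature. Beforehand, HCT116 cells (4000/well) received compound 5 h post-seeding, 217-fold diluted from DMSO, then incubated 16 h at 37C.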

Measured: outcome

Chain of Cellular tumor antigen p53 (Homo sapiens) (P04637 whole entry, looked up): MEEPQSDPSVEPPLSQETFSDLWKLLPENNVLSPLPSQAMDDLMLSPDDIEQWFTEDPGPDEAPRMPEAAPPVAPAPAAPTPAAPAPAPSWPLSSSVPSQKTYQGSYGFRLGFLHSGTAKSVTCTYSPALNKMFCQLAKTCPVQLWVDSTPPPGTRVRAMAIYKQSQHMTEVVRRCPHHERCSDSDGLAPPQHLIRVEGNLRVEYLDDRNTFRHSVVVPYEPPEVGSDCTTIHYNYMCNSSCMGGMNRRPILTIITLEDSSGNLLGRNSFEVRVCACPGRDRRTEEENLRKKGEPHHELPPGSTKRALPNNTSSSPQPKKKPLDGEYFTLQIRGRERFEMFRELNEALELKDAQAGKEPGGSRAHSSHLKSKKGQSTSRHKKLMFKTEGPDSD

CCOC(=O)N(C)C(=O)CSP(=S)(OCC)OCC
inactive: [1] | [2] | [3] | [4] | [5]

CCN(CC)Cc1nccn1-c1ccc([N+](=O)[O-])cc1C(=O)c1ccccc1Cl
inactive: [1] | [2] | [3] | [4] | [5]

OCC(Br)CBr (configuration not stated)
not listed: [4] | [8]
inactive: all other assays above

COC(=O)[C@@H]1[C@H]2CC[C@@H](C[C@H]1OC(=O)c1ccccc1)N2C
inactive: [1] | [2] | [3] | [4]

CC(C)(CCl)C(=O)Cl
inactive: [1] | [2] | [3] | [4] | [5]

COP(=S)(OC)Oc1ccc([N+](=O)[O-])cc1Cl
not listed: [4] | [8]
inactive: all other assays above

OP(O)c1ccccc1
not listed: [3] | [8]
inactive: all other assays above

Clc1cc2c(cc1Cl)Oc1cc(Cl)c(Cl)cc1O2
inactive: [1] | [2] | [3] | [4]

Clc1ccc2c(c1)C(c1ccccc1)=NCc1nncn1-2
inactive: [1] | [2] | [6] | [5]

COCCC#N
not listed: [4] | [8]
inactive: all other assays above

O=C/C=C/c1ccco1
not listed: [4] | [8]
inactive: all other assays above

CC(Cc1ccccc1)NCCn1cnc2c1c(=O)n(C)c(=O)n2C (configuration not stated)
not listed: [3] | [8]
inactive: all other assays above

CCCCN=C=O
inactive: [1] | [2] | [6] | [3] | [7]

CCOP(=S)(OCC)Oc1ncn(-c2ccccc2)n1
not listed: [4] | [8]
inactive: all other assays above

ClCc1ccc(Cl)cc1Cl
inactive: [1] | [2] | [6] | [4] | [5]

CCCN1CCC[C@@H]2Cc3nc(N)ncc3C[C@H]21
inactive: [1] | [2] | [3] | [4]

COc1cc(CCN)cc(OC)c1OC
inactive: [1] | [2] | [3] | [4] | [5]

Cc1coc2c1CCC(C)C2 (configuration not stated)
inactive: [1] | [2] | [3] | [4] | [5]

COc1ccc(C=O)cc1O
inactive: [1] | [2] | [6] | [4] | [7]

NC1=NC(=O)C(c2ccccc2)O1 (configuration not stated)
inactive: [1] | [2] | [6] | [5] | [7]

O=[N+]([O-])c1cccc(O)c1
inactive: [1] | [2] | [3] | [4] | [5]

C[C@]12C=CC(=O)C=C1CC[C@@H]1[C@@H]2CC[C@]2(C)OC(=O)CC[C@@H]12
not listed: [3] | [8]
inactive: all other assays above

O=C(O)/C=C/C(=O)O
not listed: [3] | [8]
inactive: all other assays above

CC(C)(C)NC[C@H](O)c1ccc(O)cc1Cl
inactive: [1] | [2] | [3]

O=c1oc2ccccc2c(O)c1C1CCCc2ccccc21 (configuration not stated)
inactive: [1] | [2] | [6] | [4] | [5]

Clc1ccc(C2(Cn3cncn3)OCCO2)c(Cl)c1
inactive: [1] | [2] | [4] | [5] | [7]

ClCC1CO1 (configuration not stated)
not listed: [6] | [8]
inactive: all other assays above

COC1CC(=C(c2cccs2)c2cccs2)C[N+](C)(C)C1 (configuration not stated)
inactive: [1] | [2] | [4] | [5]

O=C(NCc1cccnc1)Nc1ccc([N+](=O)[O-])cc1
not listed: [6] | [8]
inactive: all other assays above

CCN1C[C@]2(COC)[C@H](O)C[C@H](OC)[C@@]34[C@@H]5C[C@@]6(O)[C@H](OC(=O)c7ccccc7)[C@@H]5[C@@](OC(C)=O)([C@@H]([C@H](OC)[C@H]23)[C@@H]14)[C@@H](O)[C@@H]6OC
not listed: [6] | [8]
inactive: all other assays above

CN(C)CCc1c[nH]c2cccc(OP(=O)(O)O)c12
inactive: [1] | [2] | [4] | [5]

CC(C)OS(C)(=O)=O
inactive: [1] | [8]

CC(C)c1ccc(NC(=O)N(C)C)cc1
not listed: [2]
inactive: all other assays above

FC(F)(F)c1cccc(C2=CCN(CCc3ccc4ccccc4c3)CC2)c1
inactive: [1] | [8] | [6] | [3]
